Bioassay records deposited in PubChem BioAssay by National Center for Advancing Translational Sciences (NCATS).
AmpC inh no detg – AmpC beta-lactamase inhibition without detergent. AID 485341. AmpC nitrocefin hydrolysis, absorbance 480 nm, 0.0001% Triton. P00811. 0.52% of 330,000 active. Potency, µM (series often up to 57.1 µM), for inactives: top-dose activity change, negative = inhibition, most hits filed as inhibitors;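 note: potency is the fitted concentration of half-maximal effect; plate controls were no compound for no effect and no enzyme for full effect; nearly all actives have a fitted effect of over 20% in size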
Target sequence (P00811 whole entry, looked up): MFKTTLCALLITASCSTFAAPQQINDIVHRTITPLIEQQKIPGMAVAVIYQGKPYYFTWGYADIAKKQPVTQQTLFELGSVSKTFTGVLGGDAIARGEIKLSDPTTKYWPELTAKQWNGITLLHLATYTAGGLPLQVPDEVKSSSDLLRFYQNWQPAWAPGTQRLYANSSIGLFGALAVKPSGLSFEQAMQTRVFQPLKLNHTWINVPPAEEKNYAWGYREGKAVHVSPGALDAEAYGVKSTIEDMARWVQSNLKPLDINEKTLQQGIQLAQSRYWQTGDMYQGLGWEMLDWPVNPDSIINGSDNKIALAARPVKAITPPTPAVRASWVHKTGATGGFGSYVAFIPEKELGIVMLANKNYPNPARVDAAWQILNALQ
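AmpC (5.3 nM in the dispensed reagent) in 20 mM phosphate pH 7.0 with 0.01% (detergent screen) or 0.0001% Triton X-100 was preincubated with compounds for 15 min at room temperature. Nitrocefin was then added from an 800 uM solution, and hydrolysis was followed at 480 nm.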
NS1 function inh – influenza NS1 inhibition; Potency, µM (series often up to 46.1 µM), without a hit: at the top dose activity, positive = more growth; 0.4% of 270,000 active; AID 2326; calls by dose curve; note: potency is the fitted concentration of half-maximal effect; actives are rising curves; nearly all actives have a fitted effect of over 50% in size
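In this qHTS, NS1 from influenza A is expressed in budding yeast, where it slows growth. Cells are switched from glucose to 2% galactose medium (pH 6.0, -URA), treated with compound, and growth recovery is read at OD600.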
AMA1-RON2 inh – inhibitors of Plasmodium falciparum AMA1-RON2 interaction | AID 720542 | Potency, µM (titrated, usually from 58.2 µM), for inactives: at the highest dose activity change, negative = inhibition, actives largely listed as inhibitors | AlphaScreen AMA1-biotinylated RON2 peptide binding | 0.2% of 360,000 active;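 note: potency is the fitted concentration of half-maximal effect; 0% = vehicle wells and -100% = peptide control; nearly all actives have a fitted effect of over 45% in size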
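AMA1 (3D7) with his tag at 25 nM final met compounds first, then biotinylated RON2 peptide at 25 nM; detection used donor plus acceptor beads, 10 µg/mL apiece, read by AlphaScreen after 30 min at room temperature.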
AmpC detergent – blocks E. coli AmpC beta-lactamase in detergent assay; Potency, µM (top dose mostly 114 µM), for inactives: top-dose activity change, negative = inhibition, usual class: inhibitors; 0.041% of 370,000 active; AID 485294; P00811; AmpC hydrolysis of nitrocefin, absorbance 480 nm, 0.01% Triton;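 note: potency is the fitted concentration of half-maximal effect; 0% = no-compound wells and -100% = no-enzyme wells; nearly all actives have a fitted effect of over 25% in size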
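AmpC (5.3 nM in the dispensed reagent) in 20 mM phosphate pH 7.0 with 0.01% (detergent screen) or 0.0001% Triton X-100 was preincubated with compounds for 15 min at room temperature. Nitrocefin was then added from an 800 uM solution, and hydrolysis was followed at 480 nm.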
NS1 inh valid – influenza NS1 function inhibition validation; shares compounds with NS1 function inh; influenza NS1 function cell assay, 15-point titration; activity change, negative = inhibition, % at 32.9 µM; 1,400 tested, under 10 active; calls by dose curve; note: 0% is about no effect
* marks the source's active call; other numbers are inactive results; ? = inconclusive; · = no result shown; ! = a repeat was not active; [ ] = another dose, or the depositor's remark. This is a sample that favours compounds with a hit; in the whole collection about 0.86% have one here. Unless noted, calls come from the whole dose curve; as a rule, active = well fitted curve in the direction sought with a large enough effect; inconclusive = small, poorly fitted or top-dose-only effect, or another doubt; inactive = no such curve, though single readings can be large; an effect the other way counts as inactive or inconclusive.

SMILES	AmpC inh no detg	NS1 function inh	AMA1-RON2 inh	AmpC detergent	NS1 inh valid
COc1cc(Cl)cc(C(c2c(C(=O)O)[nH]c3ccccc23)c2c(C(=O)O)[nH]c3ccccc23)c1O	-43%	2.5µM*	-12%	-20%	19
COc1ccc2c(c1O)-c1cccc3c1C(C2)N(C)CC3 (stereo not given)	·	6%	·	·	·
CC(=O)c1ccc(NC(=S)NCc2ccc(Cl)cc2Cl)cc1	-46%	·	-3%	?	·
COc1ccc(N2CCN(C(=O)c3ccc(NS(=O)(=O)c4ccccc4)cc3)CC2)cc1	-8%	13µM*	-5%	-4%	-18
O=S(=O)(c1ccc(S(=O)(=O)N2CCC(O)CC2)cc1)N1CCCC1	-1%	2%	-5%	0%	·
COc1ccc(NC(=O)CC(=O)Nc2ccc(OC)cc2OC)c(OC)c1	-2%	?	-10%	-17%	2
O=C(COC(=O)C1CC1)c1c[nH]c2ccccc12	-8%	-11%	-7%	?	·
COc1ccc(CNC(=O)c2cc3ccccc3oc2=O)cc1	-13%	-4%	0%	2%	·
COc1cccc(N(C(=O)Cn2nnc(-c3ccc(C)cc3)n2)C(C(=O)NC(C)(C)C)c2c[nH]c3ccccc23)c1 (stereo not given)	21%	?	?	-5%	17
COCCNC(=O)Cn1c(=O)n(Cc2ccc(C(=O)NCc3ccco3)cc2)c(=O)c2ccccc21	43%	?	-13%	1%	2
CC(=O)c1c(COC(=O)c2cccnc2)nc2ccccc2[n+]1[O-]	-14%	5µM*	10%	-20%	18
COCCCNS(=O)(=O)c1ccc(Oc2ncc(C(F)(F)F)cc2Cl)cc1	58%	1%	-1%	5%	·
Cc1cc(NC(=O)CCC(=O)N(CC(=O)NC2CCCC2)c2cccc(F)c2)no1	16%	?	0%	2%	-7
Cc1ccc(C2=C(Cl)C(=O)C(c3ccc(C)cc3)=C(Cl)C2=O)cc1	·	-8%	·	·	·
CCS(=O)(=O)c1ccc2oc(SCC(=O)NCCc3ccc(OC)cc3)nc2c1	-15%	-5%	8%	3%	·
COc1cc2nc(N3CCN(C(=O)C4COc5ccccc5O4)CC3)nc(N)c2cc1OC (stereo not given)	129%	35µM*!	-19%	-5%	-33
COc1ccc(CCNC(=O)c2ccc3c(c2)N(Cc2ccc(C)cc2)CCS3)cc1OC	8%	7.9µM*	-9%	1%	0
COc1cccc(CNc2ccccc2O)c1OCc1ccccc1F	-40%	·	?	?	·
COc1cccc(NC(=O)C(Sc2nnc(-c3ccncc3)n2-c2ccc(Cl)cc2)c2ccccc2)c1 (stereo not given)	144%	14µM*	13%	-2%	2
Cc1ccc(SC2=C(Sc3ccc(C)cc3)C(=O)c3ccccc3C2=O)cc1	-49%	5%	?	-5%	·
Cc1ccc(-c2csc(NC(=S)NC(=O)c3ccco3)n2)cc1	-15%	5%	1%	-5%	·
Cc1nc2c(c(=O)n1CCC1=CCCCC1)c1nc3ccccc3nc1n2/N=C/c1ccco1	1%	10µM*	-20%	1%	-16
CCC1(c2ccc(F)cc2)NC(=O)N(CC(=O)Nc2cccnc2Cl)C1=O (stereo not given)	-19%	·	8%	6%	·
CCS(=O)(=O)N1CCc2cc(C(=O)N3CCN(c4ccc(OC)cc4)CC3)ccc21	·	·	·	-2%	·
O=C(Cn1cnc([N+](=O)[O-])n1)NCc1ccccc1	-8%	3.5µM*	18%	-1%	3
SMILES	AmpC inh no detg	NS1 function inh	AMA1-RON2 inh	AmpC detergent	NS1 inh valid
Cc1ccc(C(C)C)c(OCc2ccc(C(=O)N/N=C/c3ccc(O)c(O)c3)cc2)c1	-19%	13µM*	20%	17%	14
CN(C)/C=C1\SC(=S)N(c2ccc(Br)cc2)C1=O	-44%	?	-11%	0%	-10
Cc1ccc(NC(=O)c2ccc(OC(=O)COc3ccc(Cl)cc3C)cc2)cc1	-11%	3%	12%	?	·
CC1CCN(C(=O)CN2C(=O)C(=O)N(C)C2=O)c2ccccc2S1 (stereo not given)	-7%	·	4%	7%	·
COC(=O)c1ccc(NC(=O)c2ccc(NS(=O)(=O)c3cccc4cccnc34)cc2)cc1	-42%	0%	47%	2%	·
O=C(/C=C/c1ccc([N+](=O)[O-])cc1)Nc1cccc(C(=O)Nc2ccccc2C(=O)O)c1	35µM*	11%	-3%	5%	·
O=C1C=CC(=O)C(C2=C3C(=O)N(CCc4ccccc4)CC(=O)N3CCC2)=C1	-43%	14µM*	-6%	?	3
O=C(NCc1ccco1)/C(=C/c1ccc(C(F)(F)F)cc1)c1nc2ccccc2[nH]1	18µM*	?	63%	-4%	·
c1ccc(C(c2nnnn2Cc2ccco2)N2CCN(c3nc4ccccc4s3)CC2)cc1 (stereo not given)	8%	13µM*	-1%	4%	-19
COc1ccc(OC)c(NC2=C(Cl)C(=O)N(Cc3ccccc3)C2=O)c1	-42%	-3%	13µM*	-5%	·
O=C(NC1CCSc2ccccc21)c1ccc(F)c(S(=O)(=O)N2CCOCC2)c1 (stereo not given)	108%	1%	-6%	-5%	·
C[C@H](CO)N1C[C@H](C)[C@@H](CN(C)Cc2ccc(C(=O)O)cc2)OCc2cnnn2CCCC1=O	·	·	8%	·	·
O=C(CSc1ncnc2c1oc1ccccc12)Nc1nc2ccccc2s1	0.79µM*	0%	102%	?	·
CCOC(=O)c1sc(NC(=O)C2CC2)cc1C	-24%	-126%	-4%	-7%	·
CCOc1ccc(-c2cn(-c3ccccc3OC)c(=S)[nH]2)cc1	-32%	?	39%	5%	-34
Cc1oc(-c2ccc(Cl)cc2)nc1CS(=O)CC(=O)NC1CCCC1 (stereo not given)	60%	?	5%	-8%	·
O=C(NNc1nc(-c2ccccc2)c2cc(Br)ccc2n1)c1ccc(S(=O)(=O)N2CCOCC2)cc1	61%	11µM*	45%	-13%	34
O=C(Cn1c(=O)n(Cc2ccccc2)c(=O)c2ccccc21)NCc1ccco1	-38%	5%	24%	-12%	·
NNC(=O)/C(=N/Nc1ccccc1)S(=O)(=O)c1ccc(Cl)cc1	40µM*	?	39%[2.32 µM]	?	·
COc1cc(/C=N/NC(=O)c2cc(-c3cccn3C)n[nH]2)cc(OC)c1OC	-30%	9%	13%	?	·
Clc1ccccc1N1CCN(Cc2c[nH]c3ccccc23)CC1	·	·	-20%	·	·
COC(=O)C1CSC(C(=O)OC)N1C(=O)CN1CCN(c2ccccc2)CC1 (stereo not given)	-1%	1%	-6%	-3%	·
CCN(C(=O)COC(=O)/C=C/c1nc2ccccc2s1)c1c(N)n(Cc2ccccc2)c(=O)[nH]c1=O	·	·	8%	·	·
CC(=O)N1CCN=C1SCc1ccccc1F	3.5µM*	1.3µM*	6%	-7%	5
Cc1ccc(-c2csc3ncn(CC(=O)N4CCOCC4)c(=O)c23)cc1	25%	-8%	-11%	?	·
CC1CCc2c(sc(NC(=S)NC(=O)c3ccccc3)c2C#N)C1 (stereo not given)	-13%	7.9µM*	18%	-3%	6
